From PubChem BioAssay
Arbovirus inh – blocks arbovirus infection | actives 0.37% (n = 200,000) | inhibition, % at 10 µM | arbovirus infection cell-based antiviral screen; in the data active = inhibition above about 30%
Mcl1-Bid inh – Mcl-1/Bid interaction inhibition | Q07820 | TR-FRET Mcl-1/Bid-Dy647 peptide binding, 1536-well | inhibition, % at 21.7 µM | actives 0.97% (n = 220,000);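 active = compounds that cut the binding signal by more than half at the single screening dose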;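 note: His-tagged Mcl-1 with europium anti-His antibody binding Bid BH3 peptide; 0% = Mcl-1 plus peptide wells and 100% = peptide-only wells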
Target sequence (Q07820 whole entry, looked up): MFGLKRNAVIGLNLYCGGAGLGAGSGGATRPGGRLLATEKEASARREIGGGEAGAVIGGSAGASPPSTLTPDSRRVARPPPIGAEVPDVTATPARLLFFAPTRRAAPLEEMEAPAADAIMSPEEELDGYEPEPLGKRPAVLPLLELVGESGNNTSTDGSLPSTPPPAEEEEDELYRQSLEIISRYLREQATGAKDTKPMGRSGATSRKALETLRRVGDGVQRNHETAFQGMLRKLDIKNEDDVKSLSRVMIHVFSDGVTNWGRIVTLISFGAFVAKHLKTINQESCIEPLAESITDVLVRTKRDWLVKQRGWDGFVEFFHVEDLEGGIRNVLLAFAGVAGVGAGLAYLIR
14-3-3 Bad inh – disrupts binding of bovine 14-3-3 zeta to phospho-Bad peptide; inhibition, % at 21.7 µM; TR-FRET 14-3-3zeta/Dy647-pBad peptide displacement, 1 h; actives 0.71% (n = 220,000);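 active = inhibition above about 70%, limit read from the data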;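 note: 0% = full 14-3-3 plus peptide FRET controls and 100% = background without 14-3-3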
Mcl1-Noxa inh – Mcl-1/Noxa interaction inhibition. Q07820. TR-FRET Mcl-1/Noxa peptide binding, 2 h. inhibition, % at 21.7 µM. actives 1.5% (n = 220,000). AID 1022;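 active = compounds that cut the protein-peptide binding signal by more than 50% relative to plate controls in a single-dose test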;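 note: His-tagged Mcl-1 with rhodamine Noxa BH3 peptide and terbium anti-His antibody; 0% = Mcl-1 plus Noxa peptide wells and 100% = peptide-only wells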
Bim-Mcl-1 – disrupts Bim peptide binding to human Mcl-1; Bead-based flow cytometry, Bim peptide-Mcl-1 binding; AID 1009; inhibition, % at 10 µM; actives 0.1% (n = 190,000); in the data active = inhibition above about 40%;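 note: 0% = no compound tracer wells and 100% = peptide blocker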
* = called active by the depositor; nt = no result shown; [ ] = another dose, or the depositor's remark. Shown are actives, neighbours in structure and some others; about 3% of the full set was active somewhere.

SMILES	Arbovirus inh	Mcl1-Bid inh	14-3-3 Bad inh	Mcl1-Noxa inh	Bim-Mcl-1
COc1ccc(CCNC(=O)CN(c2cccc([N+](=O)[O-])c2)S(C)(=O)=O)cc1	-3	-7	0	2	2
CCCn1nc(NC(=O)c2cccs2)c2cc3cc(OC)ccc3nc21	8	18	92*[fluorescence artefact?]	17	4
CCCCN(Cc1cc2ccccc2[nH]c1=O)S(C)(=O)=O	12	98*	-2	14	-1
FC(F)(F)c1cccc(N2CCN(CC3CC4C=CC3C4)CC2)c1 (centres undefined)	-8	25	83*	14	1
COCCn1c(C)cc(C(=O)CSc2nc3ccccc3c(=O)[nH]2)c1C	-1	-46	-17	61*	-2
C=CCN=c1scc(-c2ccccc2)n1/N=C/c1ccccn1	32*	-9	-1	21	-6
Cc1nc2scc(-c3ccccc3)c2c(=O)n1N=C1C=CC(=O)C=C1	-32	-8	-14	63*	1
NNC(=S)Nc1ccc(S(=O)(=O)N2CCOCC2)cc1	nt	-84	-6	-43	nt
CCN(c1ccc(NC(=O)COC(=O)c2cc3ccccc3oc2=O)cc1)C(C)C	-4	-25	10	86*	-3
COc1ccc(-c2[nH]n(-c3ccc([N+](=O)[O-])cc3)c(=O)c2C=NCc2ccccc2)cc1	-18	-2	3	12	-1
COc1ccccc1C(=O)NNC(=O)CCCN1C(=O)/C(=C/c2cccs2)SC1=S	13	35	12	52*	-5
CC1CCc2c(C(=O)Nc3ccc(N4CCOCC4)cc3)csc2C1 (centres undefined)	-16	-3	5	67*	-1
CCOC(=O)N1CCC(N2CCN(S(=O)(=O)CC)CC2)CC1	9	8	72*	12	-4
COc1cc(/C=C2/SC(=S)N(CC3CCCO3)C2=O)ccc1O (centres undefined)	7	72*	-14	13	-1
Cc1cc(C)c(C)c(S(=O)(=O)NCCCN2CCOCC2)c1C	3	-1	86*	10	0
FC(F)Oc1ccccc1/C=N/n1cnc2ccccc21	11	5	-7	15	-1
CCN(CC)c1ccc(C(=O)OCC(=O)Nc2ccc3[nH]c(=O)[nH]c3c2)cc1	5	-43	2	55*	2
CC(C)NC(=O)c1cc(-c2ccc(Br)cc2)on1	-3	-5	-11	16	-7
COC(=O)CSc1nc(N)nc(C)c1Cl	3	-12	-3	-21	6
FC(F)(F)COc1ccc(-c2nnc(SCc3ccccc3)o2)cn1	nt	-10	-9	11	nt
CCOC(=O)Nc1c(Cl)n(C)c(=O)n(C)c1=O	nt	-66	-1	-5	nt
CC1CN(CCCCN2C(=O)c3ccccc3C2=O)CC(C)O1 (centres undefined)	13	-40	44	18	-1
CC1(C)CC2(C)OC(=N)C1(C#N)C2(C#N)C#N (centres undefined)	nt	-94	0	-9	nt
O=c1nc2s/c(=C\c3ccco3)c(=O)n2nc1Cc1ccc(F)cc1	18	-31	-5	65*	-2
CC(C)C(c1nnnn1Cc1ccc(F)cc1)N1CCN(C2CCCC2)CC1 (centres undefined)	2	-33	-8	-3	0
SMILES	Arbovirus inh	Mcl1-Bid inh	14-3-3 Bad inh	Mcl1-Noxa inh	Bim-Mcl-1
CCN1C(=O)c2cccc3c(S(=O)(=O)Nc4ccccc4OC)ccc1c23	-6	75*	-8	21	-5
CCN1CCN(C(c2ccccc2)c2nnnn2Cc2ccccc2)CC1 (centres undefined)	-3	34	62	43	-2
C=CCNC(=O)NC(=O)COC(=O)[C@H](C)NS(=O)(=O)c1c(C)c(C)cc(C)c1C	nt	-24	0	-1	nt
Cc1cccc(NC(=O)c2cnn3ccccc23)c1C	nt	-15	15	5	nt
O=[N+]([O-])c1ccccc1/C=C/C=N/n1c(-c2ccc(Cl)cc2)n[nH]c1=S	15	8	79*	15	-5
CCCCC[C@H](O)/C=C/[C@@H]1[C@@H](C/C=C\CCCC(=O)OC)[C@@H](O)C[C@H]1O	14	98*	91*	43	0
CCCCNC(C(=O)Nc1ccc([N+](=O)[O-])cc1Br)c1ccccc1 (centres undefined)	-5	21	71*	37	-2
COc1ccc(OC)c(NC(=O)CC2SC(=Nc3ccc(F)cc3)N(CCC3=CCCCC3)C2=O)c1 (centres undefined)	5	-65	-8	11	0
O=C(CNS(=O)(=O)c1ccc(C(=O)N2CCCCC2)cc1)N1CCCCC1	8	-8	9	8	-5
CS(=O)(=O)c1ccc(C(=O)NCCN2C(=O)S/C(=C\c3cccnc3)C2=O)cc1[N+](=O)[O-]	-42	24	32	81*	0
COc1ccc(Br)cc1C(=O)Nc1ccc(C(=O)O)cc1	-1	2	3	1	-7
Cn1c(NC(=O)Cc2ccc(F)cc2)cc(=O)n(C)c1=O	1	65*	9	0	0
Cn1c(SCC(=O)Nc2cc(Cl)cc(Cl)c2)nnc1-c1ccc2nonc2c1	nt	-46	12	-59	nt
COc1ccc(CN2C(=O)CN=C2Nc2cccc(C)c2C)cc1	6	-10	82*	23	-1
O=C(/C=C/c1cc[n+](CC(=O)c2ccc3cccc4c3c2CC4)cc1)c1ccc2cccc3c2c1CC3	nt	99*	94*	55*	nt
C=CCSc1nc2c(c(=O)[nH]c(=O)n2C)n1C/C=C(/C)Cl	2	-1	-6	58*	-4
COCc1cc(C)nc(OCC(=O)N/N=C/c2ccc(-c3cc([N+](=O)[O-])ccc3C)o2)c1C#N	8	-11	-3	28	-1
CC(NC(=O)COC(=O)c1cc(NS(=O)(=O)c2ccc(Cl)c([N+](=O)[O-])c2)ccc1O)C1CC2CCC1C2 (centres undefined)	-31	-3	-17	3	-1
NC(=O)[C@@H]1CCCNc2c(I)cc([N+](=O)[O-])cc2C(=O)N[C@@H](CO)C(=O)N[C@@H](Cc2ccc(O)cc2)C(=O)N1	2	7	-4	14	-1
CC(C)[C@H](NC(=O)c1ccc(F)cc1)C(=O)NC1=NCCS1	-1	-11	-4	3	1
CCOC(=O)C1=C(O)/C(=C\c2ccc(O)c(OCC)c2)N=C1C	nt	-97	-10	25	nt
COc1ccc2oc(=O)c(-c3nc4ccccc4o3)cc2c1	-19	-10	-10	16	-3
Cc1ccc(-c2cc(-c3ccco3)c(C#N)c(=O)[nH]2)cc1	nt	-32	26	68*	nt
CC(Nc1cccnc1)=C(C#N)C#N	2	2	-13	-16	1
